Bioassay records as filed in PubChem BioAssay.
Giardia killer = Small Molecules that selectively kill Giardia lamblia: qHTS. Giardia lamblia trophozoite viability. hit rate 0.15% among 340,000. activity change, % at 7.66 µM, hits read low; in the data active = activity change below about -80%; inconclusive = between about -30% and that limit;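 note: parasites exposed to compound for two days anaerobically before the ATP read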
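Trophozoite viability was measured as ATP-dependent luminescence, read 15-30 min after reagent addition. Before that, parasites at 100 cells/well were exposed to compounds for 48 h, anaerobically, at 37 deg C.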
TDP1 cell CPT = qHTS for Inhibitors of human tyrosyl-DNA phosphodiesterase 1 (TDP1): qHTS in cells in presence of CPT. chicken DT40 Tdp1-/-;hTDP1 cells + 20 nM CPT, ATP luminescence, 48 h. Potency, µM (doses to about 46.2 µM), inactives show top-dose activity change, negative = growth inhibition, actives largely listed as inhibitors. hit rate 12% among 420,000. AID 686979, 2013; note: potency is the fitted concentration of half-maximal effect; nearly all actives have a fitted effect of over 55% in size
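Chicken DT40 Tdp1-/- cells complemented with human TDP1, 400 cells/well, exposed to compounds plus 20 nM camptothecin for at least 48 h at 37 C; viability read as ATP content by CellTiter-Glo luminescence.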
TDP1 block = qHTS Assay for Inhibitors of Tyrosyl-DNA Phosphodiesterase (TDP1); Potency, µM (doses to about 130 µM), inactives show at the top dose activity change, negative = inhibition, actives largely listed as inhibitors; Tyrosyl-DNA phosphodiesterase 1 (Homo sapiens), Q9NUW8; recombinant TDP1, AlphaScreen DNA substrate cleavage; hit rate 0.28% among 350,000; note: potency is the fitted concentration of half-maximal effect; nearly all actives have a fitted effect of over 40% in size
Target sequence (Q9NUW8 whole entry, looked up): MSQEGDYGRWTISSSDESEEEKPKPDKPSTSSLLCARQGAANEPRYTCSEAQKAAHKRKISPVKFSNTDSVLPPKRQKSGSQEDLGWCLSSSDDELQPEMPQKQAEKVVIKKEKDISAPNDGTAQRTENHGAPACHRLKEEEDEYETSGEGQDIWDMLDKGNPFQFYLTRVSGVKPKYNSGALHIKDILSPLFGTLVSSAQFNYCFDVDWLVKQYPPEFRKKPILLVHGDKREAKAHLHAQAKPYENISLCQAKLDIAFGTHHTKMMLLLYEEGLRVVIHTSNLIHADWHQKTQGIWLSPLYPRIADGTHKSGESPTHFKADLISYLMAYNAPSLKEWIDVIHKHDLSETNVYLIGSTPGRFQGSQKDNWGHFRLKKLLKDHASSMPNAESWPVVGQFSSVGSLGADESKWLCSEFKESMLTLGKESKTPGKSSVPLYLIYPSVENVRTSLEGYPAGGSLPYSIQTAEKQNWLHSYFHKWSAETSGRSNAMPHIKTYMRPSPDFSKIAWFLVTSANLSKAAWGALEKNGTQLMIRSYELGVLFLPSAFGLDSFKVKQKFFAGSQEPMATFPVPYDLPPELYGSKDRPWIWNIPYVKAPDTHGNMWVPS
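Recombinant human Tdp1 (E. coli-expressed, 1 nM final) preincubated with compounds 15 min at room temperature, then 5'-biotin/3'-phosphotyrosine-FITC DNA substrate (15 nM final) added for 5 min. AlphaScreen beads (10 ug/ml final) added 10 min; cleavage lowers signal.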
TDP1 cell noCPT = qHTS for Inhibitors of human tyrosyl-DNA phosphodiesterase 1 (TDP1): qHTS in cells in absence of CPT. hit rate 15% among 420,000. Potency, µM (series often up to 46.2 µM), inactives show at the top dose activity change, negative = growth inhibition, usual class: inhibitors. AID 686978, 2013. DT40 Tdp1-/- hTDP1 cells, no CPT, ATP luminescence, 48 h; note: potency is the fitted concentration of half-maximal effect; nearly all actives have a fitted effect of over 55% in size
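Growth of hTDP1-complemented DT40 Tdp1-knockout cells is measured by ATP luminescence after at least 48 hr compound exposure at 37 °C, with DMSO substituting for the 20 nM CPT used in the parallel screen.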
ELG1 DNA repair = qHTS screen for small molecules that inhibit ELG1-dependent DNA repair in human embryonic kidney (HEK293T) cells expressing luciferase-tagged ELG1. HEK293T ELG1-luciferase reporter, luminescence, 16 h; DNA damage induced by 5-fluorouridine. Potency, µM (top dose mostly 46.1 µM), inactives show at the highest dose activity change, negative = inhibition, actives largely listed as inhibitors. hit rate 2.3% among 330,000. AID 504467, 2011; note: potency is the fitted concentration of half-maximal effect; nearly all actives have a fitted effect of over 55% in size
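Step one: seed 2,000 cells per well. Step two: pin-transfer compound or DMSO alongside 5-fluorouridine. Step three: incubate 16 hr, 37 °C, 5% CO2. Step four: add ONE-Glo, wait 30 min, read luminescence.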
IL1B secr inh = qHTS for Inhibitors of Inflammasome Signaling: IL-1-beta AlphaLISA Primary Screen; THP-1 LPS/ATP IL-1B secretion, AlphaLISA, 16 h; active compounds read low; activity change, % at 57.5 µM; hit rate 4.7% among 360,000; AID 743279, 2014; in the data active = activity change below about -50%; inconclusive = mostly about -30% to -49%
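THP-1 cells pretreated 1 hr with compounds (up to 57.5 uM final), then stimulated with LPS (250 ng/mL final) plus ATP (1.25 mM final); secreted IL-1B measured by AlphaLISA after 16 hr, decreased signal indicating inhibition.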
Active calls of the source: *; ! = a repeat was not active; [ ] = remark or other dose. An excerpt weighted towards active compounds, which were near 19% of everything screened. Unless noted, calls come from the whole dose curve; as a rule, active = well fitted curve in the direction sought with a large enough effect; inconclusive = small, poorly fitted or top-dose-only effect, or another doubt; inactive = no such curve, though single readings can be large; an effect the other way counts as inactive or inconclusive. % is set by controls: 0 for no effect and ±100 for the full control effect.

For C/C(=N\NC(=O)c1c([N+](=O)[O-])c(C)nn1C)c1ccc(NC(=O)C2CCCC2)cc1 the results were Giardia killer -30, TDP1 cell CPT 0.16µM*, TDP1 block 4%, TDP1 cell noCPT 0.18µM*, ELG1 DNA repair inconclusive and IL1B secr inh 106.
Screening Cc1cc(Cl)c2oc(C(=O)N(C)CCCN3CCOCC3)c(C)c2c1 returned Giardia killer -30, TDP1 cell CPT inconclusive, TDP1 block 3%, TDP1 cell noCPT 16µM*, ELG1 DNA repair inconclusive and IL1B secr inh 0.
`CCC1CN(C(=O)Nc2cccc(OC)c2)c2ccccc2O1` (centres undefined) gave TDP1 cell CPT inconclusive, TDP1 block 4% and TDP1 cell noCPT 23µM*.
CCCN(CCC)S(=O)(=O)c1ccc(C(=O)Nc2cccc(-c3nc4ccccc4[nH]3)c2)cc1 was read as TDP1 cell CPT 4.6µM*, TDP1 block 8% and TDP1 cell noCPT 4.6µM*.
`CCCCCCCNC(=O)C1(CC2CC(c3cccc(Br)c3)=NO2)CCN(C(=O)C2(C)CC2)CC1` (centres undefined) gave Giardia killer -16, TDP1 cell CPT 16µM*, TDP1 block 1%, TDP1 cell noCPT 16µM*, ELG1 DNA repair inconclusive and IL1B secr inh -59*.
CCc1nc(SCC(=O)Nc2ccc(OC)cc2[N+](=O)[O-])n[nH]1 was read as Giardia killer -4, TDP1 cell CPT -19%, TDP1 block -1%, TDP1 cell noCPT -4%, ELG1 DNA repair -11% and IL1B secr inh 0.
`O=C(NP(=O)(N1CCCC1)N1CCCC1)C1=C(N2CCOCC2)/C(=C/c2cccc([N+](=O)[O-])c2)CC1` gave Giardia killer 9, TDP1 cell CPT 3%, TDP1 block 5%, TDP1 cell noCPT 4%, ELG1 DNA repair -9% and IL1B secr inh 0.
COc1cc(CNC(=O)C2CCCCN2S(=O)(=O)c2ccc(F)cc2)cc(OC)c1OC (centres undefined) was read as TDP1 cell CPT inconclusive, TDP1 block 0% and TDP1 cell noCPT 12µM*.
Screening Cc1c(Cl)cccc1NC(=O)CN1CCN(CCO)CC1 returned Giardia killer -21, TDP1 cell CPT -6%, TDP1 block -2%, TDP1 cell noCPT 3%, ELG1 DNA repair -3% and IL1B secr inh -5.
Screening CC1CC(C)CN(C(=O)C2CCC(CNS(=O)(=O)c3ccccc3)CC2)C1 (centres undefined) returned Giardia killer 8, TDP1 cell CPT inconclusive, TDP1 cell noCPT 29µM*, ELG1 DNA repair -21% and IL1B secr inh 10.
For COc1ccc(C(F)(F)F)cc1N/C=C/c1nnnn1-c1ccc2ccccc2c1 the results were Giardia killer -12, TDP1 cell CPT 4%, TDP1 cell noCPT -12%, ELG1 DNA repair -5% and IL1B secr inh -13.
Screening O=C1Nc2ccccc2N(C(=O)c2ccc3ccccc3c2)C1c1nc2ccccc2[nH]1 (centres undefined) returned TDP1 cell CPT 10µM*, TDP1 cell noCPT 21µM* and IL1B secr inh -2.
`CCCC(=O)N(CCN1CCOCC1)c1nc2cc(C)c(C)cc2s1` gave Giardia killer -7, TDP1 cell CPT -13%, TDP1 block 1%, TDP1 cell noCPT 1%, ELG1 DNA repair inconclusive and IL1B secr inh -11.
`O=S(=O)(c1ccccc1)N1CCN(c2nc(-c3cccs3)nc3ccccc23)CC1` gave Giardia killer 3, TDP1 cell CPT 13µM*, TDP1 block 1%, TDP1 cell noCPT inconclusive and ELG1 DNA repair inconclusive.
Screening CCn1c2ccccc2c2cc(NC(=O)c3cccc([N+](=O)[O-])c3C)ccc21 returned Giardia killer 3, TDP1 cell CPT inconclusive, TDP1 block 2%, TDP1 cell noCPT 15µM*, ELG1 DNA repair inconclusive and IL1B secr inh -9.
COC(=O)/C=C/C(=O)Nc1cccc(C(F)(F)F)c1 was read as Giardia killer -6, TDP1 cell CPT 9.2µM*, TDP1 block 5%, TDP1 cell noCPT 15µM*, ELG1 DNA repair -12% and IL1B secr inh -104*.
For CO[C@]1(NC(=O)C(C(=O)O)c2ccc(O)cc2)C(=O)N2C(C(=O)O)=C(CSc3nnnn3C)COC21 (some centres undefined) the results were TDP1 cell CPT -13%, TDP1 block -13% and TDP1 cell noCPT -9%.
`COc1ccccc1-c1cncnc1NCCN1CCOCC1` gave TDP1 cell CPT 7.3µM*, TDP1 block inconclusive and TDP1 cell noCPT 5.2µM*.
Screening CC(=O)N(C)c1ccc(NC(=O)CCN2C(=O)c3ccccc3C2=O)cc1 returned Giardia killer 5, TDP1 cell CPT 7%, TDP1 cell noCPT 23%, ELG1 DNA repair -12% and IL1B secr inh 16.
Screening O=C(N/N=C/c1c[nH]c2ccccc12)c1cc(Br)ccc1O returned Giardia killer 9, TDP1 cell CPT -19%, TDP1 cell noCPT 6%, ELG1 DNA repair 20% and IL1B secr inh 24.
O=C(NC1CCCCC1)c1ccc([N+](=O)[O-])cc1 was read as Giardia killer 1, TDP1 cell CPT -16%, TDP1 cell noCPT -23% and IL1B secr inh -2.
Cc1ccc(-c2nc3scc(CCNS(=O)(=O)c4c(C)noc4C)n3n2)cc1 was read as TDP1 cell CPT inconclusive, TDP1 block 3% and TDP1 cell noCPT inconclusive.
For COc1ccc(-c2nc(Cn3c(SCc4ccccc4F)nc4ccncc43)c(C)o2)cc1 the results were Giardia killer -4, TDP1 cell CPT inconclusive, TDP1 block -3%, TDP1 cell noCPT 15µM*, ELG1 DNA repair 1% and IL1B secr inh 3.
Screening COc1ccc(-c2oc3ccccc3c(=O)c2O)cc1OC returned TDP1 cell CPT -28%, TDP1 block 7%[56.1 µM] and TDP1 cell noCPT -29%.
COC(=O)/C(=C\c1ccc([N+](=O)[O-])o1)NC(=O)c1ccccc1 was read as Giardia killer inconclusive, TDP1 cell CPT 14µM*, TDP1 block 1%, TDP1 cell noCPT 11µM*, ELG1 DNA repair inconclusive and IL1B secr inh 6.
